FBW7 act: human FBW7 E3 ligase activation, primary screen. normalized activity (activation), % at 26.1 µM. hit rate 0.13% among 650,000. AlphaScreen FBW7–phospho-cyclin E peptide binding, activator screen. Q969H0; in the data active = normalized activity above about 1.9%;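 note: purified mutant Fbw7 with reduced substrate affinity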
Target sequence (Q969H0 whole entry, looked up): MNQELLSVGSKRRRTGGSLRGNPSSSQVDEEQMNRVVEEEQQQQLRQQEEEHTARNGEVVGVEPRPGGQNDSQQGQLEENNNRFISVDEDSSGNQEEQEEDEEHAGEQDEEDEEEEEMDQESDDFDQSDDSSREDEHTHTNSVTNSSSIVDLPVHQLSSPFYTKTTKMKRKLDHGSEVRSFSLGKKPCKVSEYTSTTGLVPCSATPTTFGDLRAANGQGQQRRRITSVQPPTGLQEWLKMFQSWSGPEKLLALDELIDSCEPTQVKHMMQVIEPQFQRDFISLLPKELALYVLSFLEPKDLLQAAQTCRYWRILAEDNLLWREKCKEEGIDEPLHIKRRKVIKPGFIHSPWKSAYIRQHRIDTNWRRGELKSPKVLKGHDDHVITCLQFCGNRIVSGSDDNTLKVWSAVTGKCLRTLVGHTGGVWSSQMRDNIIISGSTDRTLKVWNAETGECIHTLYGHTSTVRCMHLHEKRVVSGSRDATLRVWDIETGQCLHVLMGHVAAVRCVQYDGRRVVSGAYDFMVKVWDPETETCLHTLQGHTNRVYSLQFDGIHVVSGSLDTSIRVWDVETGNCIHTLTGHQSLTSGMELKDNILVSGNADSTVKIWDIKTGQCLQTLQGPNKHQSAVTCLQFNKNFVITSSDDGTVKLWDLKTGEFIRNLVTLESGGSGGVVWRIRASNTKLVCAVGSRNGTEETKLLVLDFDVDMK
MITF inh: blocks human microphthalmia-associated transcription factor; inhibition, % at 2.6 µM; hit rate 0.91% among 650,000; AlphaScreen MITF homodimerization, bead proximity signal; AID 1259374; in the data active = inhibition above about 50%
GPR151 ag: activators of human GPR151; activation, % at 11.2 µM; PathHunter beta-arrestin GPR151 cells, luminescence; AID 1508602; hit rate 1% among 650,000; in the data active = activation above about 4.9%
TEAD-YAP inh: TEAD-YAP interaction inhibition; hit rate 1.4% among 640,000; inhibition, % at 9.12 µM; HEK-TIYL cells, TEAD-Gal4/YAP UAS-luciferase luminescence; in the data active = inhibition above about 32%
GPR151 confirm: confirmation of human GPR151 activators. shares compounds with GPR151 ag. GPR151 PathHunter beta-arrestin cells, luminescence, 90 min; % of EA-reagent control over plate median. activation, % at 11.2 µM. 6,700 tested, under 10 active. AID 1508609;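 active = mean percent activation across replicates above the confirmation screen cutoff of 4.91%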
GPR119 counter: GPR119 activation, counter-screen for GPR151 activators. hit rate 0.3% among 6,700. activation, % at 11.2 µM. shares compounds with GPR151 ag. GPR119 PathHunter beta-arrestin cells, luminescence, 90 min; 0 = compound-well median, 100 = enzyme-acceptor control;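 active = mean percent activation in the counterscreen above 29.09%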;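 note: counterscreen on off-target GPR119 to flag nonselective hits from the GPR151 activator screen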
Hits are given with their value; 0 = inactive; - = not tested or not shown. The list is not random: actives were taken first. Their share in the collection is about 3.5%.

SMILES | FBW7 act | MITF inh | GPR151 ag | TEAD-YAP inh | GPR151 confirm | GPR119 counter
Cn1c(SCC(=O)Nc2ccc3nc(SCC(=O)c4ccc(Cl)cc4)sc3c2)nnc1-c1ccc(N)cc1 | 29 | 0 | 5.5 | 0 | 0 | 0
CC(Oc1ccc(Br)cc1)C(=O)O/N=C(\N)c1cccc([N+](=O)[O-])c1 (stereo not given) | 0 | 0 | 5.7 | 0 | 0 | 0
CCN(CC)C(=O)C1CCCN(C(=O)c2ccc(N3CC4CC(C3)c3cccc(=O)n3C4)c(NC(=O)c3ccncc3)c2)C1 (stereo not given) | 0 | 0 | 0 | 0 | - | -
Cn1cc(CCC(=O)NC2CCN(Cc3ccccc3)CC2)c2ccccc21 | 0 | 0 | 5.9 | 0 | 0 | 0
Cc1ccccc1NS(=O)(=O)c1ccc(-c2ccc(-n3cnnn3)cc2)cc1 | 0 | 0 | 5.7 | 0 | 0 | 0
CCOc1ccccc1-c1nnc(SCC(=O)NCc2ccccc2)o1 | 0 | 0 | 6.9 | 0 | 0 | 0
O=C(NCc1ccc2c(c1)OCO2)C(=O)Nc1ccccc1 | 0 | 0 | 0 | 0 | - | -
COc1ccc(OC)c(NC(=O)CCc2nnc3ccc(N4CCCCC4)nn23)c1 | 0 | 0 | 0 | 0 | - | -
Cc1ccccc1C(=O)On1c(-c2ccc(Cl)c([N+](=O)[O-])c2)nc2ccccc2c1=O | 0 | 0 | 5.8 | 0 | 0 | 0
COc1ccccc1NC(=O)N1CCC(c2nc(-c3cccc(C(F)(F)F)c3)no2)CC1 | 0 | 0 | 11 | 0 | 0 | 0
COc1ccc(CCNc2nc(Nc3cnccn3)nc3c2ncn3-c2ccsc2)cc1 | 0 | 0 | 0 | 0 | - | -
CCOc1ccccc1/C=C(\C#N)c1nc2ccccc2n1C | 0 | 0 | 0 | 0 | - | -
CC(=O)Nc1ccc(NC(=O)C(C)Sc2ccccc2)cc1 (stereo not given) | 0 | 0 | 11.4 | 0 | 0 | 0
C=CCN(c1ccc(C(=O)Nc2ccc(Cl)cc2)cc1)S(C)(=O)=O | 0 | 0 | 9.2 | 0 | 0 | 0
O=C(N/N=C/c1cccc(Br)c1)C1CC(=O)N(c2ccccc2)C1 (stereo not given) | 2.8 | 0 | 5.3 | 0 | 0 | 0
COc1ccc(C2C(C(=O)NC(C)C)c3ccccc3C(=O)N2c2ccc(OC)cc2)cc1 (stereo not given) | 0 | 0 | 0 | 0 | - | -
COc1cc2nc(NC(=O)C3=COCCO3)sc2cc1OC | 0 | 0 | 0 | 0 | - | -
COCCn1c(SCC#N)nnc1-c1ccc(O)cc1 | 0 | 0 | 0 | 0 | - | -
Cc1cc(C)cc(C(=O)O/N=C(\N)c2ccc([N+](=O)[O-])cc2)c1 | 0 | 0 | 0 | 0 | - | -
COC(=O)c1ccc2nc(C)cc(Nc3ccc(C(=O)O)cc3)c2c1 | 0 | 0 | 0 | 0 | - | -
CCc1ccc(-c2nc(=S)[nH][nH]2)cc1 | 0 | 0 | 7.6 | 0 | 0 | 0
CCCC1=NN(S(=O)(=O)c2ccc(C)cc2)C(O)(C(F)(F)F)C1 (stereo not given) | 0 | 0 | 5.5 | 0 | 0 | 0
O=S(=O)(c1ccc(F)cc1)N1CCN(c2cc(-n3ccnc3)ncn2)CC1 | 0 | 0 | 0 | 0 | - | -
O=C(NC(=S)Nc1n[nH]c(=S)s1)C1CCCCC1 | 0 | 0 | 0 | 0 | - | -
COc1ccc(CCNc2ccnc(Nc3ccc(-n4ccnc4)cc3)n2)cc1 | 0 | 0 | 6.5 | 82.5 | 0 | 38.3
SMILES | FBW7 act | MITF inh | GPR151 ag | TEAD-YAP inh | GPR151 confirm | GPR119 counter
CCC(C)(C)NC(=O)CN(C(=O)CCC(=O)Nc1nccs1)c1ccccc1C | 0 | 0 | 0 | 0 | - | -
CCN1CCN(c2ncnc3sc(C(=O)Nc4cnc5ccccc5c4)c(C)c23)CC1 | 0 | 0 | 5.3 | 0 | 0 | 0
COCc1ccc(CN2CCCC(CNS(=O)(=O)c3ccc(OC)cc3)C2)o1 (stereo not given) | 0 | 0 | 4.9 | 0 | 0 | 0
CC(C)CNC(=O)NC(=O)COC(=O)c1ccccc1N=Nc1ccc(O)cc1 | 0 | 0 | 5.9 | 0 | 0 | 0
O=C(NCCc1ccc(O)cc1)C1CCN(c2ccc(Nc3ccc(C(F)(F)F)cc3)nn2)CC1 | 0 | 0 | 0 | 0 | - | -
CCOc1ccc(NC(=O)CC2(c3ccc(OC)cc3)C(=O)c3ccccc3C2=O)cc1 | 0 | 0 | 5.4 | 0 | 0 | 0
CCC[C@@H]1NC(=O)[C@@H]2C[C@H](NCc3cc4ccccc4s3)CN2C1=O | 0 | 0 | 5.6 | 0 | 0 | 0
CCOC(=O)c1c(NC(=O)c2cc(-c3ccc(OC)cc3OC)nc3ccccc23)sc2c1CCCCCC2 | 0 | 0 | 0 | 0 | - | -
COc1cc(/C(C)=N/NC(=O)c2cc(-c3cccc4ccccc34)n[nH]2)ccc1O | 0 | 0 | 0 | 0 | - | -
CCOc1ccc(Cl)cc1S(=O)(=O)N1CCN(c2ccc(F)cc2)CC1 | 0 | 0 | 5.0 | 0 | 0 | 0
CCOC(=O)N1CCC(N(CCN(C)C)C(=S)Nc2cc(C)cc(C)c2)CC1 | 0 | 0 | 7.7 | 0 | 0 | 0
CCNC(=O)CNS(=O)(=O)c1ccc(C)cc1 | 0 | 0 | 7.9 | 0 | 0 | 0
COc1cc(OC)c(OC)cc1/C=N\NC(=O)Cc1cccn1C | 0 | 0 | 0 | 0 | - | -
CCOc1ccc(-n2c(SCC(=O)Nc3nnc(SCC)s3)nc3c(c2=O)SCC3)cc1 | 0 | 0 | 0 | 0 | - | -
CCn1c2ccccc2c2nnc(NCc3ccccc3)nc21 | 0 | 0 | 0 | 0 | - | -
O=C(CSc1nc2cc(C(=O)NCC3CCCO3)ccc2c(=O)n1Cc1ccco1)NC1CCCCC1 (stereo not given) | 0 | 0 | 5.2 | 0 | 0 | 0
COc1ccc(OC)c(C2CC(=O)N3CN(c4ccccc4)CSC3=C2C#N)c1 (stereo not given) | 0 | 0 | 5.7 | 0 | 0 | 0
O=C(COc1ccccc1)NCCc1cn2ccsc2n1 | 0 | 0 | 5.0 | 0 | 0 | 0
CC1(C)CC(=O)C2=C(C1)Nc1c(ccc3ccccc13)C2c1ccc(C(C)(C)C)cc1 (stereo not given) | 0 | 0 | 0 | 0 | - | -
CC(C)C(NC(=O)C1CCCCC1)C(=O)Nc1ccncc1 (stereo not given) | 0 | 0 | 5.6 | 0 | 0 | 0
COC(=O)c1nnn(-c2nonc2N)c1CSc1ncccn1 | 0 | 0 | 0 | 0 | - | -
Cc1cc(C)cc(N(C(C)C(=O)O)S(C)(=O)=O)c1 (stereo not given) | 0 | 0 | 5.5 | 0 | 0 | 0
COc1c(C)cc(C(=O)C2CCCN(S(=O)(=O)c3c(C)nn(C)c3Cl)C2)cc1C (stereo not given) | 0 | 0 | 8.7 | 0 | 0 | 0
Cc1ccc(-c2nnn(CC(=O)Nc3ccc(C(=O)N4CCCC4)cc3)n2)o1 | 0 | 0 | 0 | 0 | - | -
CCN(c1ccccc1)S(=O)(=O)c1ccc(-n2cccn2)cc1 | 0 | 0 | 9.0 | 0 | 0 | 0
SMILES | FBW7 act | MITF inh | GPR151 ag | TEAD-YAP inh | GPR151 confirm | GPR119 counter
Cc1ccc2[nH]c3c(c2c1)CCCC3NCc1ccc(F)cc1 (stereo not given) | 0 | 0 | 14.0 | 48.9 | 0 | 0
CC(Sc1n[nH]c(N)n1)C(=O)OC1CCCCC1 (stereo not given) | 0 | 0 | 10.0 | 0 | 0 | 0
O=C(Nc1ccccc1[N+](=O)[O-])c1csc2c1CCCC2 | 0 | 0 | 0 | 0 | - | -
CCOC(=O)C1CCN(C(=O)c2cc(S(=O)(=O)N3CCCC3)cn2C)CC1 | 0 | 0 | 0 | 0 | - | -
COc1ccc(CCNc2nc(-c3ccccc3)nc3c2ncn3-c2ccccc2)cc1 | 0 | 0 | 0 | 0 | - | -
CCNS(=O)(=O)c1ccc(CCC(=O)NC2CC2)cc1 | 0 | 0 | 6.7 | 0 | 0 | 0
C=CCNC(=O)C1CCN(S(=O)(=O)c2ccc(Br)cc2)CC1 | 0 | 0 | 5.7 | 0 | 0 | 0
CCOC(=O)C1=C(C)NC(=O)NC1N(C)C (stereo not given) | 0 | 0 | 0 | 0 | - | -

Compound activity (PubChem BioAssay)
